# Bioassay records from PubChem BioAssay.
# HTR2A ag: mouse HTR2A agonism via beta-arrestin recruitment. P35363. CHO-K1 mHTR2A beta-arrestin complementation, luminescence; percent of 30 µM serotonin response. activation, % at 7.6 µM. actives 0.66% (n = 360,000). AID 624169;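 active = activation above a run cutoff, the mean activation of all tested compounds plus 3 SD, cut at about 14% in these data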;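 note: 0% = plate median of compound wells and 100% = 30 µM serotonin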
# Rtt109 Vps75: inhibitors of Candida albicans Rtt109/Vps75 histone acetyltransferase; actives 0.16% (n = 330,000); inhibition, % at 34.9 µM; purified Rtt109/Vps75, ThioGlo CoA-SH fluorescence, 4 h; Q5AAJ8; AID 540336;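 active = inhibition of at least 50% in every replicate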
# TLR4-MyD88 BLA: inhibitors of human TLR4-MyD88 binding. O00206+Q99836. HeLa CL3-4 TLR4/MyD88 BLA complementation, FRET ratio. inhibition, % at 8.4 µM. actives 0.18% (n = 200,000). AID 861; in the data active = inhibition above about 25%;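 note: 0% = vehicle and 100% = reference inhibitor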
# LANA-H2A inh: blocks KSHV LANA binding to histone H2A/H2B; AID 2629; cell-free LANA-H2A/H2B peptide, fluorescence polarization; actives 0.6% (n = 320,000); Q9QR71; inhibition, % (test concentration not listed); in the data active = inhibition mostly above about 10%, no sharp cut-off; inactive = mostly below about 6.7%
# TLR9-MyD88 inh: blocks human TLR9 binding to MyD88. Q9NR96+Q99836. CHO BLA complementation TLR9-MyD88, CCF4 FRET ratio. inhibition, % at 4.98 µM. actives 0.21% (n = 340,000). AID 504734;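 active = inhibition above the mean over all tested compounds plus 3 SD, cut at about 21% in these data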;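 note: 0% = DMSO only wells and 100% = clavulanate BLA inhibitor control wells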
# NOD2-RIPK2 inh: blocks binding of human NOD2 to RIPK2. O43353. CHO BLA complementation NOD2-RIPK2, CCF4 ratio. inhibition, % at 4.98 µM. actives 0.38% (n = 360,000). AID 624267; in the data active = inhibition above about 21%;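 note: 0% = vehicle only and 100% = reference blocker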
# Target sequence (O43353 whole entry, looked up): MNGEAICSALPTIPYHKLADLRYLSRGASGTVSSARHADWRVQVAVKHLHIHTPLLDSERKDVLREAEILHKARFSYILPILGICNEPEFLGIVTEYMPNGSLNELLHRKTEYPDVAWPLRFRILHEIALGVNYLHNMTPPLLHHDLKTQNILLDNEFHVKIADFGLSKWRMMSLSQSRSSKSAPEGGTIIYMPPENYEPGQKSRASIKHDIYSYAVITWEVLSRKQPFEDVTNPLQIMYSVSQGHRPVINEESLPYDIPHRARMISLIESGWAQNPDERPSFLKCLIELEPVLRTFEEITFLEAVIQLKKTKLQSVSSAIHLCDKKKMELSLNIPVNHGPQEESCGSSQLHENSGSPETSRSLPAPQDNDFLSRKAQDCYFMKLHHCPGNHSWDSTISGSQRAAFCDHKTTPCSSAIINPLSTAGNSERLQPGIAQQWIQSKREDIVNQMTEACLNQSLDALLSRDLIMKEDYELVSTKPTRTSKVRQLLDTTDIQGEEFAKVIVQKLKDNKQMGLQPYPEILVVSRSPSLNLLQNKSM
# NOD2-RIPK2 conf: NOD2-RIPK2 interaction inhibition confirmed. actives 70% (n = 1,200). shares compounds with NOD2-RIPK2 inh. inhibition, % at 4.98 µM. AID 624370. CHO cells, NOD2-RIPK2 BLA complementation, CCF4 FRET;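 active = mean inhibition across replicates above a set limit taken from the earlier primary screen, cut at about 21% in these data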;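 note: 0% = DMSO-only wells and the high end = clavulanate BLA-blocked wells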
# NOD2 BLA counter: counter-screen for NOD2-RIPK2 interaction inhibitors: BLA reporter | shares compounds with NOD2-RIPK2 inh | CHO BLA reporter, CCF4 FRET ratio, counterscreen | inhibition, % at 4.98 µM | actives 57% (n = 1,200) | AID 624371;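 active = mean inhibition above the low-control mean inhibition plus three low-control SD, cut at about 11% in these data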;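 note: 0% = DMSO only wells and 100% = clavulanate high control wells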
# Starred values were filed as active, the others as inactive; i = inactive; . = no result shown; + = active, no number. The list is not random: actives were taken first. Their share in the collection is about 1.8%.
SMILES,HTR2A ag,Rtt109 Vps75,TLR4-MyD88 BLA,LANA-H2A inh,TLR9-MyD88 inh,NOD2-RIPK2 inh,NOD2-RIPK2 conf,NOD2 BLA counter
O=[N+]([O-])c1c(NCCCO)cc(Sc2nc3ccccc3s2)c2nonc12,-2.1,16.3,12.3,4.5,40.0*,91.9*,81.8*,29.3*
O=C(CSc1nc2ccccc2o1)NC1CCS(=O)(=O)C1 (stereo unspecified),-0.8,-1.5,.,2.9,-7.3,-15.2,.,.
CC(=O)c1cccc(N(C(=O)CNC(=O)c2ccco2)C(C(=O)NC2CCCC2)c2ccncc2)c1 (stereo unspecified),-4.0,-4.2,.,2.3,-2.8,0.1,.,.
CCN(c1ccc(C)c(C)c1)S(=O)(=O)c1ccc2c(c1)CCN2C(=O)CCC(=O)O,-1.0,-4.5,-2.0,6.3,1.9,-3.0,.,.
CC(C)(C)NC(=O)C(c1ccccc1)n1c(=O)c(-c2cc3ccccc3[nH]2)nc2ccccc21 (stereo unspecified),-2.0,.,.,.,.,42.8*,40.1*,64.5*
CCCc1cc(C(=O)Nc2cc(Cl)ccc2O)no1,-0.5,-4.1,.,4.8,-13.1,7.2,.,.
Cc1cc(NC(=O)CCN2C(=O)/C(=C/c3ccccc3Cl)SC2=S)no1,0.7,-3.7,-13.4,-2.2,0.3,33.9*,-10.5,-1.6
CN(c1ccccc1)S(=O)(=O)c1ccc(C(=O)NCC(c2ccco2)N2CCCCC2)cc1 (stereo unspecified),-12.0,0.6,.,38.6*,8.1,24.6*,1.7,-2.4
Cc1ccc(C2=Nc3ccccc3N=C(c3ccco3)C2)c(O)c1,-0.3,-4.3,-12.1,-4.7,1.9,1.8,.,.
Cc1ccc(S(=O)(=O)CCC(=O)c2cccc([N+](=O)[O-])c2)cc1,-4.3,+,.,5.4,-10.9,22.4*,38.5*,1.4
CN1CCN(c2nc3ccccn3c(=O)c2C=C(C#N)C#N)CC1,-5.6,3.8,.,1.7,20.3,-10.8,.,.
COc1ccc(C)c2sc(NC(=O)c3cccc(N4C(=O)CCC4=O)c3)nc12,-5.7,-6.3,.,2.1,-0.9,21.7*,2.7,-1.6
O=c1[nH][nH]c2c1[C@H](c1ccc(F)cc1)O[C@H](C1CCCCC1)C2,1.9,.,.,.,.,-3.8,.,.
Cc1cc(C(C)C)n2c(nc3ccccc32)c1C#N,.,.,-16.0,0.7,.,.,.,.
Cc1nc2c(=O)n(C)c(=O)n(C)c2nc1Cl,-4.8,2.2,20.6,.,17.1,23.9*,30.1*,-8.2
O=C(Nc1ccccc1C(=O)N1CCCCC1)c1cc(F)c(F)cc1Cl,5.9,-7.0,.,-5.3,1.1,-0.7,.,.
O=S(=O)(c1cccs1)N1CCN(CC(O)COc2cccc(Br)c2)CC1 (stereo unspecified),1.2,-0.3,8.9,-8.4,-2.7,21.5*,-27.6,-0.5
COc1ccc(NC(=O)C(c2cc3ccccc3o2)n2c(=O)c(-c3cc4ccccc4[nH]3)nc3ccccc32)cc1 (stereo unspecified),-2.8,.,.,.,.,51.4*,46.1*,67.5*
CCCCCNC(=O)C(c1ccnc2ccccc12)n1c(=O)c(-c2cc3ccccc3[nH]2)nc2ccccc21 (stereo unspecified),0.8,.,.,.,.,51.1*,46.3*,66.8*
O=C1Nc2ccccc2C1(O)Cc1ccccn1 (stereo unspecified),-1.5,-5.6,.,-9.5,4.2,23.6*,-0.1,-2.7
O=c1c(O)c(-c2ccccc2)oc2cc(O)ccc12,4.0,.,.,.,.,24.6*,32.1*,29.4*
CCCCn1nnnc1C(c1cc2ccccc2o1)N1CCN(c2c(C)cccc2C)CC1 (stereo unspecified),9.2,.,.,.,.,-3.2,.,.
C[C@H](NC(=O)N1CCn2c1nc1ccccc12)C(=O)N1CCCCC1,6.5,-9.1,.,3.0,0.9,21.1*,-8.4,-1.1
CCCCCNC(=O)C(c1ccc(OC)cc1)n1c(=O)c(-c2cc3ccccc3[nH]2)nc2ccccc21 (stereo unspecified),-0.3,.,.,.,.,43.6*,38.8*,62.4*
CCOC(=O)C1=CCN(S(=O)(=O)c2ccccc2C)C1c1cccc(Cl)c1 (stereo unspecified),-3.4,.,.,.,.,-6.8,.,.
SMILES,HTR2A ag,Rtt109 Vps75,TLR4-MyD88 BLA,LANA-H2A inh,TLR9-MyD88 inh,NOD2-RIPK2 inh,NOD2-RIPK2 conf,NOD2 BLA counter
COc1cccc(C2=CC(c3cccs3)n3nnnc3N2)c1 (stereo unspecified),-2.8,-6.7,-7.1,6.4,-2.5,8.8,.,.
COc1cc2c(cc1OC)C(=Cc1ccc(N(C)C)cc1)C=C2,-5.7,4.4,.,.,-3.6,-6.5,.,.
CSc1ccc(CN2CCC(C)(Oc3ccc(F)cc3)C2)cc1 (stereo unspecified),-1.9,.,.,.,.,-9.4,.,.
COCCNC(=O)C1CCCN(C(=O)C2(c3ccc(Cl)cc3)CCCC2)CC1 (stereo unspecified),-1.5,.,.,.,.,-18.5,.,.
CCCCCCCCCc1nc2sc3c(c2c(=O)n1NC(=O)c1ccc([N+](=O)[O-])cc1)CC(C)(C)OC3,-3.7,4.1,-18.7,-3.0,-4.2,32.2*,-1.1,0.8
COc1ccc(/C=C2/CCC(CN3CCOCC3)C2=O)cc1 (stereo unspecified),-2.8,3.0,.,.,-6.2,33.9*,91.8*,18.5*
O=[N+]([O-])c1ccc(S(=O)(=O)c2ccccc2)nc1,0.8,-2.5,.,-1.1,3.1,77.8*,53.6*,13.1*
Cc1ccccc1C(=O)N=c1ccn(-c2nc3ccccc3nc2NS(=O)(=O)c2ccc(F)cc2)cc1,3.9,-112.9,.,-1.7,13.1,-2.5,.,.
CN(Cc1cn(Cc2ccc(F)cc2)nn1)C1CN(Cc2cn(Cc3ccc(F)cc3)nn2)S(=O)(=O)C1 (stereo unspecified),-0.1,.,.,.,.,0.6,.,.
COc1ccc(Br)cc1CN(C)CC(O)COc1ccc(Br)cc1 (stereo unspecified),-6.9,1.5,.,8.5,6.4,0.6,.,.
COc1cc2ccc(=O)oc2cc1O,-2.6,i,.,1.8,-8.7,29.6*,20.9,38.5*
Cc1nc([N+](=O)[O-])c(Br)n1Cc1ccc(Cl)c(Cl)c1,-4.4,4.0,12.6,.,7.9,23.3*,42.6*,-3.8
CCc1cc(SC#N)cc(C)c1NC(=O)CCl,4.8,1.5,-12.4,2.1,6.8,24.2*,24.5*,-5.4
CC(=O)Nc1c(Cl)cnn(-c2ccccc2)c1=O,8.9,.,.,-4.5,.,21.5*,7.4,-3.6
C/C(=N\NC(=S)NC1CCCCC1)c1cccc(Br)c1,-0.6,-1.8,2.1,-8.4,-3.8,32.3*,-1.8,-2.7
CN1CCN(c2ccc(S(=O)(=O)N3CCCCC3)cc2NC(=O)/C=C/c2ccc(Cl)c([N+](=O)[O-])c2)CC1,-3.8,4.5,.,-2.6,8.2,22.0*,30.3*,-9.7
CSCC[C@@H](CO)NC(=O)[C@H]1O[C@@H](n2ccc(N)nc2=O)[C@H](O)[C@@H]1O,-0.2,.,.,.,.,28.6*,-6.2,-0.2
